# The list is not random: actives were taken first. Their share in the collection is about 0.87%.
# TDP1 block – inhibitors of human tyrosyl-DNA phosphodiesterase TDP1. recombinant TDP1, AlphaScreen DNA substrate cleavage. Q9NUW8. Potency, µM (titrated, usually from 130 µM), for inactives: at the highest dose activity change, negative = inhibition, hits mostly inhibitors. hit rate 0.28% among 350,000; also: potency is read from the fitted curve at half-maximal effect; % is scaled to controls: 0 for no effect and ±100 for the full control effect; nearly all actives have a fitted effect of over 40% in size
#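 E. coli-derived human Tdp1, 1 nM final. Cpd preinc 15 min RT; substrate 15 nM final, 5 min RT; AS bead mix 10 ug/ml final, 10 min RT. Signal loss = tyrosine-FITC cleavage. No-enzyme wells = max signal.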
# GCN5L2 inh-1 – blocks human GCN5L2 histone acetyltransferase; Q92830; hit rate 0.21% among 390,000; GCN5L2 HAT assay, ThioGlo1 CoA-SH fluorescence; Potency, µM (highest dose often 58.9 µM), inactives show top-dose activity change, negative = inhibition, hits mostly inhibitors; AID 504327; also: potency is read from the fitted curve at half-maximal effect; % is scaled to controls: 0 for no effect and ±100 for the full control effect
#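 Fluorescence readout, Ex340nm/Em540nm: ThioGlo1 (50uM final) reacts with free CoA thiol released as 20nM GCN5L2 acetylates H3(1-25) peptide (75uM) using acetyl-CoA (70uM). Compound and enzyme sat 15 min beforehand; 20 min room-temperature reaction.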
# RECQ1 inh – blocks DNA unwinding by human RECQ1; P46063; RECQ1 DNA unwinding, red fluorescence kinetic read; AID 2549; Potency, µM (doses to about 57.3 µM), for inactives: at the highest dose activity, negative = inhibition, actives largely listed as inhibitors; hit rate 0.54% among 240,000;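 also: potency is read from the fitted curve at half-maximal effect; plate controls were vehicle for no effect and no enzyme for full effect; nearly all actives have a fitted effect of over 30% in size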
#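 50 nM RECQ1T1 preincubated 15 min with compound in Tris pH 8.0 buffer with MgCl2, DTT, Tween-20 and 2.5 ug/ml poly(dI-dC); started with 200 nM TAMRA/BHQ-2 forked duplex and 2 mM ATP. Unwinding read as fluorescence (525/598 nm), two reads 2 h apart.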
# BLM inh-1 – blocks DNA unwinding by human BLM helicase | P54132 | recombinant BLM DNA unwinding, fluorescence dequenching | Potency, µM (series often up to 56.1 µM), inactives show at the highest dose activity change, negative = inhibition, usual class: inhibitors | hit rate 0.2% among 350,000;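 also: potency is read from the fitted curve at half-maximal effect; plate controls were vehicle for no effect and no enzyme for full effect; nearly all actives have a fitted effect of over 35% in size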
# APE1 inh-1 – APE1 (human) endonuclease inhibition; AID 2517; recombinant APE1, TAMRA/BHQ-2 abasic DNA cleavage fluorescence; P27695; hit rate 0.35% among 350,000; Potency, µM (series often up to 65.8 µM), for inactives: top-dose activity change, negative = inhibition, hits mostly inhibitors;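 also: potency is read from the fitted curve at half-maximal effect; plate controls were vehicle for no effect and reference inhibitor for full effect; nearly all actives have a fitted effect of over 55% in size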
#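 APE1 at 0.75 nM preincubated 15 min at room temperature with compound. Reaction then started with 50 nM double-stranded THF-abasic substrate labelled with TAMRA/BHQ-2, and 525/598 nm fluorescence read kinetically. Activity taken as third-minus-first read difference, normalized to DMSO and NSC13755 controls.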
# DNA dye displace – displaces fluorescent dye from DNA, flagging APE1 artifacts; shares compounds with APE1 inh-1; DNA fluorescent dye displacement counterscreen, fluorescence; Potency, µM (series often up to 28.5 µM), inactives show top-dose activity change, negative = inhibition, actives largely listed as inhibitors; hit rate 7% among 480;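 also: loss of thiazole orange fluorescence as the dye is displaced from duplex DNA; potency is read from the fitted curve at half-maximal effect; 0% = ThO with dsDNA and no compound and -100% = ThO without dsDNA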
# Endo IV inh – counter-screen for APE1 inhibitors: inhibitors of E. coli endonuclease IV | shares compounds with APE1 inh-1 | E. coli Endo IV, fluorogenic AP-site DNA cleavage | Potency, µM (highest dose often 27.1 µM), for the others: at the top dose activity change, negative = inhibition, most hits filed as inhibitors | hit rate 4% among 560 | AID 2565;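 also: potency is read from the fitted curve at half-maximal effect; plate controls were uninhibited enzyme wells for no effect and no enzyme buffer wells for full effect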
# APE1 inh-2 – APE1 (human) endonuclease inhibition, confirmation | shares compounds with APE1 inh-1 | purified APE1, fluorogenic abasic-site DNA cleavage | Potency, µM (top dose mostly 57.1 µM), for inactives: top-dose activity change, negative = inhibition, most hits filed as inhibitors | hit rate 44% among 750 | AID 2572; also: potency is read from the fitted curve at half-maximal effect; % is scaled to controls: 0 for no effect and ±100 for the full control effect; nearly all actives have a fitted effect of over 30% in size
# APE1 FP – compounds that displace a DNA probe from human APE1 | shares compounds with APE1 inh-1 | APE1 binding to TAMRA-labelled double-stranded DNA, fluorescence polarization displacement | Potency, µM (highest dose often 28.5 µM), for the others: at the highest dose activity, negative = inhibition, most hits filed as inhibitors | hit rate 7% among 480; also: potency is read from the fitted curve at half-maximal effect; % is scaled to controls: 0 for no effect and ±100 for the full control effect
# BLM inh-2 – confirmation of inhibitors of human Bloom syndrome helicase BLM. shares compounds with BLM inh-1. BLM DNA unwinding, fluorescence quenching, biochemical. Potency, µM, for inactives: max response, negative = inhibition, usual class: inhibitors. hit rate 40% among 220. AID 2585;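 also: strand separation dequenches TAMRA so unwinding raises red fluorescence; potency is read from the fitted curve at half-maximal effect; series mostly up to about 69 µM; % is scaled to controls: 0 for no effect and ±100 for the full control effect; nearly all actives have a fitted effect of over 45% in size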
# GCN5L2 inh-2 – confirmation of human GCN5L2 histone acetyltransferase inhibitors; AID 588347; GCN5L2 HAT, ThioGlo1 CoA fluorescence, 20 min; shares compounds with GCN5L2 inh-1; hit rate 70% among 140; Potency, µM, usual class: inhibitors
# * = called active by the depositor; i = inactive; ? = inconclusive; . = no result shown; ! = not active in a repeat; [ ] = another dose, or the depositor's remark. Calls follow the shape of the dose curve; as a rule, active = well fitted curve in the direction sought with a large enough effect; inconclusive = small, poorly fitted or top-dose-only effect, or another doubt; inactive = no such curve, though single readings can be large; an effect the other way counts as inactive or inconclusive.
SMILES,TDP1 block,GCN5L2 inh-1,RECQ1 inh,BLM inh-1,APE1 inh-1,BLM inh-2,others
N#Cc1c[nH]n2c(NC3CCCCC3)c(-c3cccc(Cl)c3)nc12,3%,-5%,.,-6%,.,.,
O=C(Nc1ccc2nc(-c3ccco3)c(-c3ccco3)nc2c1)NC1CC1,3.2µM*,8.9µM*,10µM*,6.3µM*,7.1µM*,.,DNA dye displace=?;Endo IV inh=0%;APE1 inh-2=7.9µM*;APE1 FP=?;GCN5L2 inh-2=20*
NC(=O)C1CCN(c2nc(-c3ccccc3[N+](=O)[O-])cs2)CC1,.,.,.,.,14%,.,
CCOc1ccc(NC(=O)C(=O)NCCc2sc(-c3ccc(C)cc3)nc2C)cc1,0%,1%,.,2%,.,.,
CN(C)C1C(=O)C(C(N)=O)C(=O)C2(O)C(=O)C3C(=O)c4c(O)ccc(Cl)c4C(O)C3CC12 (configuration not stated),.,-32%,-19%,-3%,?,.,
COc1cccc(S(=O)(=O)N2CCN(S(=O)(=O)c3ccc4c(c3)OCCO4)CC2)c1,2%,.,.,.,.,.,
Cc1cccc(C)c1NC(=O)CSc1nnc(-c2ccco2)c(-c2ccco2)n1,.,13µM*,14µM*,6%,16µM*,.,DNA dye displace=?;Endo IV inh=-2%;APE1 inh-2=3.5µM*;APE1 FP=-23%;GCN5L2 inh-2=?
COCCn1c(=O)c(CCc2ccccc2)nc2cnc(OCc3ccccc3)nc21,.,-10%,-1%,-8%,-1%,.,
C/C=C(/CC[C@@H](C)[C@H]1CC[C@H]2C3=CC[C@H]4[C@H](C)[C@@H](O)CC[C@]4(C)[C@H]3CC[C@]12C)C(C)C,.,.,.,.,4%,.,
O=C(O)CSc1cc(C(=O)c2ccccc2O)cn2c(=O)c3c(-c4ccccc4)csc3nc12,?,25µM*,-22%,28µM*,-8%,?,GCN5L2 inh-2=26*
COc1ccc2c(c1)C(=NNC(=O)c1ccccn1)c1cc(OC)ccc1-2,2%,25%,-5%,10µM*,11%,29µM*,
CCOC(=O)c1ccc(CC(=O)c2oc3cc(O)ccc3c2C)o1,11%,-9%,-4%,-14%,-3%,.,
O=C(COC(=O)C1CC(=O)N(Cc2ccco2)C1)c1ccc(OC(=O)c2ccco2)cc1 (configuration not stated),0%,?,-1%,16µM*,-1%,?,
CCOc1ccccc1NC(=O)Nc1ccc2nc(N3CCN(C)CC3)cc(C)c2c1,5%,22%,.,?,.,.,
COC(=O)c1c(NC(=O)COC(=O)c2ccc(NC(=O)CC#N)cc2)sc2c1CCCCC2,3%,21%,i,32µM*,14%,?,
COc1ccccc1-n1cnc2c(c1=O)c1nc3ccccc3nc1n2-c1ccc(C)cc1,3%,?,-5%,10µM*,4%,-1%,
O=C(CCc1c[nH]c2ccccc12)NC(Cc1c[nH]c2ccccc12)C(=O)O (configuration not stated),.,-15%,.,32µM*,21µM*,-8%,
Oc1ccc(NCc2ccccc2OCc2ccccc2F)cc1,10%,-8%,-10%,28µM*!,?,?,
O=C(CSc1nc(O)cc(=O)[nH]1)Nc1ccc2c(c1)CCC2,.,-17%,-13%,22µM*,16%,3%,
N#Cc1nc(Nc2cccc([N+](=O)[O-])c2)nc(NC2CCCC2)n1,4%,.,.,.,.,.,
CC(C)(C)OC(=O)Cc1nnc(-c2cc3ccccc3[nH]2)s1,1%,.,.,.,.,.,
Cc1nc(-c2ccc(C(=O)Nc3cc(S(N)(=O)=O)ccc3C)cc2)cs1,-6%,-3%,.,7.1µM*,29%,6.5µM*,
CC(C)N(C(=O)Nc1ccc2nsnc2c1)C(C)C,5%,-20%,i,5.6µM*,4%,?,
COc1ccc2cc(-c3cc(C(=O)O)c4ccccc4n3)ccc2c1,0%,?,-1%,6%,0%,.,GCN5L2 inh-2=?
CC(C)c1ccc(NC(=O)c2ccc(CN3CC(=O)N4CCCCC4C3=O)cc2)cc1 (configuration not stated),4%,-9%,.,-2%,.,.,
SMILES,TDP1 block,GCN5L2 inh-1,RECQ1 inh,BLM inh-1,APE1 inh-1,BLM inh-2,others
Cc1c(-c2nnc(SCC(=O)Nc3ccccc3F)o2)nnn1-c1ccc(F)cc1,4%,3%,.,0%,.,.,
COc1cc(-c2nc3ccc(N4CCN(C)CC4)cc3[nH]2)cc(OC)c1OC,3%,?,-14%,20µM*,-11%,?,
O=C(CCl)Nc1ccccc1Sc1ccccc1,-2%,-1%,0%,8.9µM*,0%,13µM*,
Cc1cnc(CNc2ncnc3ccc(-c4ccc(C(=O)N(C)C)cc4)cc23)cn1,.,-11%,3%,-13%,1%,.,
CN(C)c1ccc(-c2nc(NCc3cccnc3)c3ccccc3n2)cc1,5%[56.1 µM],-17%,?,16µM*,-2%,23µM*,
Cc1cc(C)n2[nH]c(=O)c(N=Nc3ccccc3)c2n1,4%,-7%,i,-4%,-6%,.,
Cc1ccc(/C=C(/NC(=O)c2ccccc2)C(=O)NC(Cc2c[nH]c3ccccc23)C(=O)O)cc1 (configuration not stated),.,-1%,.,-9%,27%,.,
Cc1ccccc1C(=O)NCC(=O)OC(C(=O)Nc1cc(C(F)(F)F)ccc1Cl)c1ccccc1 (configuration not stated),-3%,.,.,.,.,.,
CC1=NN(c2ccccc2)C(=O)/C1=C/c1c(O)n(-c2ccc(F)c(Cl)c2)[nH]c1=O,9%,?,-6%,18µM*,-5%,36µM*,
CC(C)=CCOc1ccc(/C=C/C(=O)c2ccc(OCC=C(C)C)cc2OCC(=O)O)cc1,3%,10µM*,i,16µM*,4%,?,
O=C(Nc1cccc(-c2nc3cccnc3s2)c1)C1c2ccccc2Oc2ccccc21,?,-7%,-29%,10µM*,?,13µM*,

# From PubChem BioAssay
